Screen size: about 4,400 compounds; about 390 (8.9%) showed an effect of 50% or more. The sample as a whole holds a higher share of strong results than the screen did.
These molecules were tested on Trypanosoma brucei (assay: DNDI: Inhibition of Human African Trypanosomiasis, SBRI 427, in vitro at 2 ug.mL-1).
Type: functional

Structure (SMILES) | % inhibition [%]
COc1ccc(Oc2ncccc2/C(=N/O)NC2CCCCC2)cc1 | 98
Brc1ccc(-c2nc(CNC3CCN(Cc4ccccc4)CC3)co2)cc1 | 58
CCOc1ccccc1-c1nc(CN2CC[C@@H]3CCCC[C@@H]3C2)co1 | 16
CCOc1ccccc1CN/C(=N\O)c1ccc(C)nc1Oc1ccc(C)cc1 | 67
COc1ccc(Oc2ncccc2/C(=N/O)Nc2ccc(C(C)C)cc2)cc1 | -14
Cc1ccc(Oc2ccc(/C(=N/O)NCC3CC3)cn2)c(C)c1 | 98
FC(F)(F)c1cccc(CNCc2coc(-c3ccc(Cl)cc3Cl)n2)c1 | -2
c1ccc(C(c2ccccc2)N2CCN(Cc3coc(-c4ccco4)n3)CC2)cc1 | 0
Fc1ccc(-c2nc(CNC34C[C@H]5C[C@@H](C3)C[C@@H](C4)C5)co2)cc1 | 58
CN(Cc1coc(-c2ccc(C(F)(F)F)cc2)n1)c1ccccc1 | 1
Cc1ccc(/C(=N/O)NCC(C)C)c(Oc2cccc(C(C)C)c2)n1 | 3
O/N=C(\NCC1CCCCC1)c1cccnc1Oc1ccc(-n2cncn2)cc1 | 90
FC(F)(F)c1ccc(-c2nc(CN3CCC4(CC3)OCCO4)co2)cc1 | -8
CSc1ccc(Oc2nc(C)ccc2/C(=N/O)N2CCN(C3CCCC3)CC2)cc1C | 13
CCCC(CCC)NCc1coc(-c2ccc(O)cc2)n1 | 14
CCC(CC)N/C(=N\O)c1ccc(C)nc1Oc1cc(Cl)ccc1Cl | 100
Cc1ccc(/C(=N/O)N2CCC(N(C)C)C2)c(OCc2cccc(F)c2)n1 (stereo not given) | -7
CCC(CC)CNCc1coc(-c2ccccc2Br)n1 | 1
Cc1cc(Oc2ccc(/C(=N/O)N3CCN(c4ccc(F)cc4)CC3)cn2)cc(C(C)C)c1 | 3
CCC(C)(C)N/C(=N\O)c1ccc(C)nc1Oc1ccc(F)c(Cl)c1 | -27
CN(Cc1cccnc1)Cc1coc(-c2cccc(F)c2)n1 | -1
CCOc1ccccc1-c1nc(CNC(C)c2ccccc2)co1 (stereo not given) | -8

Structure (SMILES) | % inhibition [%]
CN(CCc1ccccn1)Cc1coc(-c2ccccc2Cl)n1 | 10
Clc1ccccc1-c1nc(CN2CCN(C/C=C/c3ccccc3)CC2)co1 | -22
Brc1ccc(-c2nc(CNCCCN3CCOCC3)co2)cc1 | -12
CCOc1ccc(Oc2cc(/C(=N/O)NC3CC(C)CC(C)(C)C3)ccn2)cc1 (stereo not given) | 29
CC1CCC(N/C(=N\O)c2cccnc2OCC(C)(C)C)CC1 (stereo not given) | 5
CN(Cc1coc(-c2cccc3ccccc23)n1)C1CCCCC1 | 82
Cc1ccc(/C(=N/O)NCC(C)C)c(Oc2ccc3ccccc3c2)n1 | 13
CCCN(Cc1coc(-c2cccc(F)c2)n1)CC1CC1 | 17
Cc1ccc(/C(=N/O)NC(C)C)c(Oc2cccc3ccc(C)nc23)n1 | 31
Oc1ccc(-c2nc(CN3CCCCCC3)co2)cc1 | 9
c1coc(-c2nc(CNC3CCc4ccccc43)co2)c1 (stereo not given) | 17
c1ccc(Oc2ccc(NCc3coc(-c4cccc5ccccc45)n3)cc2)cc1 | 1
CCOc1ccccc1CN/C(=N\O)c1cccnc1OCc1ccccc1F | 55
C#CCN(C)Cc1coc(-c2ccc(C)cc2)n1 | -1
CC(C)c1ccc(N/C(=N\O)c2cccnc2OCc2ccccc2F)cc1 | -12
COCC(C)NCc1coc(-c2ccc(Cl)cc2Cl)n1 (stereo not given) | 2
CC1CCC(N/C(=N\O)c2ccc(Oc3ccc(F)cc3)nc2)CC1 (stereo not given) | 16
Cc1ccc(-c2nc(CNC(C)(C)CC(C)(C)C)co2)cc1 | 19
Cc1ccc(Oc2nc(C)ccc2/C(=N/O)NCCN2CCCCC2)c(C)c1 | 0
CCOc1ccccc1-c1nc(CNC23C[C@H]4C[C@@H](C2)C[C@@H](C3)C4)co1 | 9
Cc1cn(Cc2coc(-c3ccccc3Br)n2)c(C)n1 | 25
Cc1ccc(/C(=N/O)NC2CCC2)c(Oc2ccc(Cl)cc2)n1 | -9

Structure (SMILES) | % inhibition [%]
COc1ccccc1Oc1ncccc1/C(=N/O)NCc1c(F)cccc1F | 28
CC(NCc1coc(-c2ccc(OC(F)(F)F)cc2)n1)c1cccc2ccccc12 (stereo not given) | -34
CCOc1ccc(-c2nc(CN(C)CCc3ccccc3)co2)cc1 | 10
CSCCN/C(=N\O)c1ccc(C)nc1Oc1cccc(F)c1 | 12
CC(C)c1nccn1Cc1coc(-c2ccc(Cl)cc2Cl)n1 | -20
CN(Cc1coc(-c2ccc(Cl)cc2Cl)n1)CC1OCCO1 | 30
CC(C)N1CCN(/C(=N\O)c2cccnc2Oc2cccc(C(F)(F)F)c2)CC1 | 101
COc1ccc(-c2nc(CN3CCN(C(=O)C4CCCO4)CC3)co2)cc1 (stereo not given) | 9
Cc1cc(N2CCN(Cc3coc(-c4cccc5ccccc45)n3)CC2)c2ccccc2n1 | 52
CCCN/C(=N\O)c1ccc(C)nc1OCc1cccc(F)c1 | 0
CCOc1ccccc1-c1nc(CNC2CCN(Cc3ccccc3)C2)co1 (stereo not given) | 6
CCC1CCCCN1Cc1coc(-c2cccc3ccccc23)n1 (stereo not given) | 84
O/N=C(\NCc1cccnc1)c1cccnc1OCC1CCCCC1 | 6
CCC(CC)N/C(=N\O)c1ccc(Oc2cc(C)cc(C(C)C)c2)nc1 | -7
Cc1ccccc1-c1nc(CNCc2ccccc2C(F)(F)F)co1 | 7
Cc1ccc(/C(=N/O)NCC(C)(C)C)c(Oc2cc(Cl)ccc2Cl)n1 | 100
O/N=C(/c1ccc(Oc2cccc(F)c2)nc1)N1CCN(c2ccccc2)CC1 | 2
Cc1cc(C)cc(CN/C(=N\O)c2ccc(Oc3ccc4oc5ccccc5c4c3)nc2)c1 | 32
COc1ccc(-c2nc(CNC(c3ccccc3)c3ccccc3)co2)cc1 | -28
COc1ccc(Oc2cc(/C(=N/O)NCC3CCCO3)ccn2)cc1 (stereo not given) | 34
c1coc(-c2nc(CN3CCCCCC3)co2)c1 | 16
CCOc1ccccc1-c1nc(CNCc2ccc(C(C)(C)C)cc2)co1 | 6

Structure (SMILES) | % inhibition [%]
CC1CCCN1/C(=N\O)c1cccnc1Oc1ccc(F)cc1 (stereo not given) | 2
CCCN/C(=N\O)c1cccnc1Oc1ccc(C)c2c1CCC2 | 42
CCc1ccc(Oc2ncccc2/C(=N/O)NC(C)COC)cc1 (stereo not given) | 87
CSc1ccc(Oc2ncccc2/C(=N/O)NCc2ccccn2)cc1C | 2
CC(C)COc1ncccc1/C(=N/O)Nc1ccc(C(C)C)cc1 | 2
O/N=C(\NCc1cccs1)c1ccc(Oc2cccc(F)c2)nc1 | 75
COc1ccc(Oc2ncccc2/C(=N/O)NCc2ccccc2)cc1 | 86
O/N=C(/c1cccnc1OC1CCC1)N1CCN(c2ccc(F)cc2)CC1 | 7
Cc1ccc(/C(N)=N/O)c(Oc2ccc(F)c(Cl)c2)n1 | 20
Cc1ccc(C(C)NCc2coc(-c3cccc4ccccc34)n2)cc1 (stereo not given) | -2
O/N=C(\NCc1ccccc1)c1ccc(Oc2cc(Cl)ccc2Cl)nc1 | 31
CCCN(Cc1coc(-c2ccccc2Cl)n1)C(C)CC (stereo not given) | -11
CC1CCC(C)N1/C(=N\O)c1cccnc1OCC(C)(C)C (stereo not given) | 93
Cc1ccc(/C(=N/O)N2CC(C)CC(C)C2)c(Oc2ccc3oc4ccccc4c3c2)n1 (stereo not given) | 11
c1csc(-c2nc(CNC34C[C@H]5C[C@@H](C3)C[C@@H](C4)C5)co2)c1 | 25
O/N=C(/c1ccnc(Oc2cccc3c2CCCC3)c1)N1CCN(c2ccccc2)CC1 | 22
CCOc1ccc(-c2nc(CNCc3ccc(C(F)(F)F)cc3)co2)cc1 | -13
COc1ccc(Oc2ncccc2/C(=N/O)NCCN2CCOCC2)cc1 | -10
CCN(CC)CCNCc1coc(-c2ccc(F)cc2)n1 | -17
CCCN(Cc1coc(-c2cccc(F)c2)n1)C(C)CC (stereo not given) | -4
CCOc1ccc(Oc2cc(/C(N)=N/O)ccn2)cc1 | 7
COc1ccc(CCN(C)Cc2coc(-c3ccc(O)cc3)n2)cc1OC | -29

Structure (SMILES) | % inhibition [%]
N/C(=N\O)c1ccc(Oc2cccc3ccccc23)nc1 | 36
O/N=C(\NCCN1CCOCC1)c1ccc(Oc2cc(Cl)ccc2Cl)nc1 | 34
Cc1ccc(Oc2ncccc2/C(=N/O)NCc2ccco2)c2c1CCC2 | -6
CCC(C)(C)N/C(=N\O)c1ccc(Oc2cccc(C)c2)nc1 | 67
COc1ccccc1CN/C(=N\O)c1cccnc1Oc1ccc(C(C)C)cc1 | -4
Cc1ccc(CCNCc2coc(-c3ccc(Cl)cc3Cl)n2)cc1 | -7
CC1CC(C)CN(/C(=N\O)c2ccc(Oc3ccc4ccccc4c3)nc2)C1 (stereo not given) | -15
COc1ccc(-c2nc(Cn3nc(C)cc3C)co2)cc1 | -6
CCCCCCC(C)NCc1coc(-c2ccc(OC)cc2)n1 (stereo not given) | 65
Cc1ccc(Oc2nc(C)ccc2/C(=N/O)Nc2ccccc2)c(C)c1 | -4
O/N=C(/c1ccc(Oc2ccc3ccccc3c2)nc1)N1CCCCC1 | 12
COc1ccc(CNCc2coc(-c3ccccc3C)n2)c(OC)c1 | 5
C=CCN(CC=C)Cc1coc(-c2cccs2)n1 | -3
Cc1ccc(N2CCN(Cc3coc(-c4ccccc4F)n3)CC2)c(C)c1 | -17
CSc1ccc(Oc2ncccc2/C(=N/O)NCc2cccnc2)cc1 | 2
Brc1ccccc1-c1nc(CNC[C@@H]2CCCO2)co1 | -9
COc1ccc(-c2nc(Cn3ccnc3C(C)C)co2)cc1 | 29
CC1CCC(N/C(=N\O)c2cccnc2Oc2ccc(F)cc2Cl)CC1 (stereo not given) | 95
Clc1ccccc1-c1nc(CN2CCN(c3ncccn3)CC2)co1 | -3
COc1ccc(Oc2cc(/C(N)=N/O)ccn2)cc1 | 19
CC1CC(C)CN(Cc2coc(-c3cccs3)n2)C1 (stereo not given) | 2
CCN(Cc1coc(-c2ccc(C(F)(F)F)cc2)n1)c1ccccc1 | 4

Source: ChEMBL document CHEMBL1857833, “Screening and optimization of specific chemical series against human African Trypanosomiasis (HAT)”
